Compound activity as filed in PubChem.
GPR151 ag: activators of human GPR151, primary screen, cell-based, PathHunter beta-arrestin, luminescence; 1% of 650,000 active; PathHunter beta-arrestin GPR151 cells; G-protein coupled receptor 151 (Homo sapiens), Q8TDV0; activation, % at 11.2 µM; in the data active means activation above about 4.9%;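 further: 0% = median of compound wells and 100% = cells with positive control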
Target sequence (Q8TDV0 whole entry, looked up): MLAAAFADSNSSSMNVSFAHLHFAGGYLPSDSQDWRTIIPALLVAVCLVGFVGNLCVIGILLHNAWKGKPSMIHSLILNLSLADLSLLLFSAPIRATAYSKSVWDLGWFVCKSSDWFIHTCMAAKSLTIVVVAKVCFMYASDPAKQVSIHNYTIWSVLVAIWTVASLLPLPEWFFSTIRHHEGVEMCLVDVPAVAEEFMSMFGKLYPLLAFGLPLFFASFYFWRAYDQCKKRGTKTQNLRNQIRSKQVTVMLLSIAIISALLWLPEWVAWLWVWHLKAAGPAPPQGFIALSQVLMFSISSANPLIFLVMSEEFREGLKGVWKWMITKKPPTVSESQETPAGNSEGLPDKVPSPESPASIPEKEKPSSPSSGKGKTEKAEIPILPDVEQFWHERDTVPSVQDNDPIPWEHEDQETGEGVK
TEAD-YAP inh: TEAD-YAP interaction inhibition, primary screen, TEAD-YAP interaction inhibitor project, luminescence, HEK-TIYL cells. TEAD-Gal4/YAP UAS-luciferase luminescence. inhibition, % at 9.12 µM. 1.4% of 640,000 active. AID 1259422, 2018; in the data active means inhibition above about 32%;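 further: 0% = median of test compound wells and 100% = reference inhibitor wells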
FBW7 activator: FBW7 E3 ligase activators, primary screen, biochemical, AlphaScreen, human; F-box/WD repeat-containing protein 7 (Homo sapiens), Q969H0; AlphaScreen FBW7–phospho-cyclin E peptide binding, activator screen; normalized activity (activation), % at 26.1 µM; 0.13% of 650,000 active; AID 1259310, 2017; in the data active means normalized activity above about 1.9%;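 further: purified mutant Fbw7 with reduced substrate affinity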
MITF primary: MITF inhibitors, primary screen, biochemical, AlphaScreen, human; Microphthalmia-associated transcription factor (Homo sapiens), O75030; AlphaScreen MITF homodimerization, bead proximity signal; inhibition, % at 2.6 µM; 0.91% of 650,000 active; AID 1259374, 2018; in the data active means inhibition above about 50%;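 further: 0% = vehicle wells with protein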
Numbers without * were called inactive; . = not tested or not shown. Compounds with a hit are over-represented: about 3.4% of the library has one in this group of screens.

SMILES	GPR151 ag	TEAD-YAP inh	FBW7 activator	MITF primary
CN(C)c1ccc(/C=C2/C(=O)NC(=S)N(c3ccccc3F)C2=O)cc1	1	4	0	10
CN(C)c1ccc(-c2cc[n+](C)cc2)cc1	2	56*	0	17
CCN(CC)c1ccc(N=Cc2c(O)[nH]c(=O)[nH]c2=O)cc1	-1	15	0	66*
O=C(Nc1ccncc1)C(=O)c1cn(Cc2ccc(Cl)cc2)c2ccccc12	-1	45*	0	8
CN(C(=O)Cc1ccccc1)[C@H](CN1CCCC1)c1ccccc1	0	.	1.9*	2
COC1=CC23CCCN2CCc2cc4c(cc2C3C1O)OCO4 (centres undefined)	-2	-8	0	18
Fc1cnc(Nc2ccc(-n3cnc(N4CCOCC4)n3)cc2)cc1-c1cn[nH]c1 (tested in a mixture with another compound)	0	36*	0	11
COc1cc(C=C2C(=O)NC(=S)NC2=O)ccc1OCc1cccc(C(=O)O)c1	-8	85*	0	-20
CC(=O)Nc1cc(CNC(C)Cc2ccccc2F)cc(C(=O)N2CCCC2)c1 (centres undefined)	1	3	0	-10
COc1cc(Br)c(CN2CCN(CCO)CC2)cc1OC	-1	-5	0	16
COc1cc(/C=C2\C(=O)NC(=O)N(c3ccc([N+](=O)[O-])cc3)C2=O)ccc1OCC(=O)O	0	12	0	9
CSc1ccc(CN2CCN(Cc3ccccc3Cl)CC2)cc1	-2	-5	-1	33
Cc1ccc(N2C(=O)NC(=O)/C(=C/c3ccc([N+](=O)[O-])o3)C2=O)cc1	0	0	0	70*
CCOc1ccc(-n2c(/C=C/c3ccc(OC)cc3)nc3ccccc3c2=O)cc1	0	12	0	-8
O=c1c2ccccc2[nH]c(=S)n1-c1ccccc1F	0	-7	0	10
Oc1ccccc1C1NOC2(O)C3CCN(CC3)C12 (centres undefined)	-1	0	0	7
CN(Cc1ccccc1)S(=O)(=O)c1ccc2[nH]cc(C(=O)N3CCC4(CC3)OCCO4)c(=O)c2c1	0	5	0	-12
C[C@@H]1O[C@@H](O[C@H]2C[C@@H](O)[C@]3(CO)C4C(CC[C@]3(O)C2)[C@@]2(O)CC[C@H](C3=CC(=O)OC3)[C@@]2(C)C[C@H]4O)[C@H](O)[C@H](O)[C@H]1O (some centres undefined)	0	99*	0	0
CN(C)c1ccc(/C=C2/C(=O)NC(=S)N(Cc3ccco3)C2=O)cc1	0	14	-1	76*
CC(C)(O)[C@@H]1[C@H]2OC(=O)[C@@H]1C1(O)C[C@H]3O[C@]34C(=O)O[C@H]2[C@]14C (some centres undefined) (tested in a mixture with another compound)	0	0	0	-23
CCOc1ccc(CN2CCN(CCO)CC2)cc1	2	-3	0	42
O=c1[nH]c(=S)n(Cc2ccco2)c(O)c1C=NCc1cccs1	0	-3	0	19
COc1ccc(Sc2ccc(C=C3C(=O)NC(=O)NC3=O)o2)cc1	0	9	0	9
CC(NCc1ccc(F)cc1)C(O)c1ccccc1 (centres undefined)	0	20	0	1
CC1(C)C(=O)C=C[C@@]2(C)C1=C(O)C(=O)[C@]1(C)C2CC[C@@]2(C)[C@H](c3ccoc3)C[C@H]3O[C@]321 (some centres undefined)	2	65*	0	-11
SMILES	GPR151 ag	TEAD-YAP inh	FBW7 activator	MITF primary
CCCC(=O)NC(Oc1ccc([N+](=O)[O-])cc1[N+](=O)[O-])C(Cl)(Cl)Cl (centres undefined)	0	7	0	-7
CN1Cc2c(ccc3c2OCO3)[C@@H]2[C@H]1c1cc3c(cc1C[C@@H]2O)OCO3	0	62*	0	6
CCN(CC)C1=NC(=[N+](CC)CC)c2ccccc21	0	74*	1	22
c1ccc2cc(-c3ccc4c(c3)COC3(CCNCC3)O4)ccc2c1	0	84*	-1	-18
NCCc1cc(O)c(O)cc1O	0	-9	0	114*
COc1ccc(OC)c(C2=NCC(=O)Nc3c2oc2ccccc32)c1	1	52*	0	-4
CN(C)C(=O)On1c(-c2ccc(Cl)cc2)nc2ccc([N+](=O)[O-])cc21	1	-67	0	3
CCC1(C)Cc2nc(N)c(C#N)cc2CO1 (centres undefined)	0	0	0	2
COC(=O)Nc1nc2ccccc2[nH]1	-3	35*	0	-11
CCOC(=O)NC(=S)N1CCc2nc3ncccc3cc2C1	0	3	0	12
CCn1nc(/C=C/c2ccccc2)nc2c(=O)n(C)c(=O)nc1-2	-6	33*	-2	6
Cc1ccc2c(Br)cc(Br)c(OC(=O)N(C)C)c2n1	-1	1	0	8
CN=C(C)c1c(O)n(C)c(=S)n(C)c1=O	0	7	0	10
O=C(Nc1ccccc1)OC1CN2CCC1CC2 (centres undefined)	1	-9	0	1
CNC(=O)Oc1cc2oc(=O)sc2cc1Cl	1	7	-1	3
CC(=O)c1ccc(OC(=O)N(C)c2ccccc2)cc1	0	-41	0	-6
CCOC(=O)C1=C(C)NC(C)=C2C(=O)Oc3ccccc3C12 (centres undefined)	1	0	0	-3
O=C(Oc1ccc([N+](=O)[O-])c2cccnc12)c1cccc(S(=O)(=O)N2CCOCC2)c1	1	6	-1	72*
CCn1nc(/C=C\c2ccccc2)nc2c(=O)n(C)c(=O)nc1-2	-6	40*	0	4
CN1CCN(c2cccc3c2C(=O)c2ccccc2C3=O)CC1	0	37*	0	7
COc1c(Cl)cc(Cl)cc1C=C(C#N)C#N	0	-6	0	8
CCn1nc(-c2ccc([N+](=O)[O-])cc2)nc2c(=O)n(C)c(=O)nc1-2	-8	70*	0	9
C[C@]12CCC(=O)C=C1CC[C@@H]1[C@@H]2CC[C@]2(C)C(=O)CC[C@@H]12	-1	-6	1	2
C[N+]1(C)CCc2cc3c(cc2[C@H]1[C@@H]1OC(=O)c2c1ccc1c2OCO1)OCO3	4	-4	1	19
